INHIBITION data for 54 compounds are collected here from ChEMBL document CHEMBL4513216, “Probing the Open Global Health Chemical Diversity Library for Multistage-Active Starting Points for Next-Generation Antimalarials” (ACS Infect Dis, 2020).

Structures are written as SMILES. The whole screen tested about 69,000 compounds, of which about 8,600 (12%) showed an effect of 50% or more. The list comes from a sample in which strong results are over-represented; it also holds similar structures and randomly drawn compounds.

The test system of the experiment is Plasmodium berghei. Nature of the experiment: Screen against P. berghei liver stage (PbLuc), transformed with Luciferase, at 10uM. It is filed as functional, HepG2. Particulars: tested at 10 uM.
For the compound `O=C(CCC1CCCCC1)NCc1nnc2ccccn12`, the INHIBITION is on record as -18.7%.
Regarding `COc1cc(S(=O)(=O)N2CCc3cc(Br)ccc32)cc(C(=O)O)c1OC`, the INHIBITION is listed as 62.6%.
Regarding `CS(=O)(=O)c1ccc(CN2CCCCC2c2ccc(F)cc2)cc1` (centres undefined), the INHIBITION amounted to 32.8%.
For `COC(=O)c1ccn(COc2ccccc2Cl)n1`, the INHIBITION amounted to -15.5%.
The same measure for `CSCC(C)NCc1ccc2[nH]c(C)c(C)c2c1` (centres undefined): 76.9%; for `COc1ccc2c(c1)OC1(CCN(Cc3ccc(C)cc3)CC1)CC2=O`: 31.2%; for `N#CCCSc1sc2c(O)cc(O)nc2c1C#N`: 38.2%.
The same measure for `O=C(NCCCNc1ccc(C(F)(F)F)cn1)c1ccccc1`: 10.65%.
Regarding `COCCN1C[C@@H]2CC[C@H]1CN(C(=O)CCc1c(C)nn(C)c1C)C2`, the INHIBITION is 27.5%.
The figure for `COCCNC(=O)N1CCN(C(=O)c2nsc3ccc(C)cc23)CC1` is -32.1%; for `Cc1cc(C)n(CC2CCCN2C(=O)Cc2c(C)nc(C)[nH]c2=O)n1` (centres undefined) it is 2.3%; for `CN(C)CCN(C)C(=O)NC1CCC(Oc2ccccc2C#N)CC1` (centres undefined) it is 34%.
The figure for `CC(=O)N1CCN(Cc2c(C)ccc3ccccc23)CC(O)C1` (centres undefined) is 44.3%; for `Cc1cc(Cc2ccc(S(=O)(=O)N3CCSCC3)cc2)c(=O)[nH]n1` it is 13.2%.
The same measure for `CC[C@@]1(O)CCN(C(=O)c2ccc(-n3cnnc3)cc2)C[C@H]1O`: 20.6%; for `CCc1cnc(N2CC[C@H]3[C@@H]2CCC(=O)N3CC2CCOCC2)nc1`: 51.2%.
As to `O=C(CCN1CCc2ccccc21)N1C[C@@H](O)[C@H](N2CCOCC2)C1`, the INHIBITION was -8.12%.
With `Cc1nc(C)n(CC2CCCN2Cc2nc(C)c3ccccc3n2)n1` (centres undefined), the INHIBITION was 17.4%.
The figure for `NCC1[C@H]2CN(Cc3cccc(Cl)c3)C[C@@H]12` (some centres undefined) is 13.7%; for `O=C(NC1CCCN(Cc2c(F)cccc2F)C1)c1cc[nH]n1` (centres undefined) it is 32.2%; for `O=C(N[C@@H]1CCN(c2nccc3ccccc23)C[C@H]1O)c1cnccn1` it is 5.78%.
`CN1CCOC(CNCc2c(Cl)nc3ccccn23)C1` (centres undefined): the INHIBITION is recorded as -2.43%.
With `CC(NC(=O)NCCCn1cccn1)c1ccncc1` (centres undefined), the INHIBITION is 36.3%.
The figure for `CC(C)Cc1cc(NC(=O)c2ccc(=O)[nH]n2)n(C)n1` is 40.3%.
The same measure for `COc1cc(C)c(S(=O)(=O)CC(=O)N(C)C(C)C)cc1OC`: 11.5%.
Take `CC1CCN(C(=O)c2cnc(CC3CCCN(C)C3)cn2)CC1` (centres undefined): the INHIBITION is listed as 24.4%.
On to `Cc1cnc(NCc2cnn(C)c2)nc1-c1cnn(C)c1`, for which the INHIBITION was 61.2%.
Turning to `CC1=C(c2ccc(F)cc2)S(=O)(=O)N=C1N1CCc2ccccc21`, the INHIBITION is 0.29%.
Turning to `CN(C)CCN1C(=O)CCC12CCN(C(=O)c1cccnc1)CC2`, the INHIBITION worked out at 13.2%.
Regarding `Cn1cc(C2CCCN2C(=O)c2cnc(-c3cccs3)s2)cn1` (centres undefined), the INHIBITION is reported as 37.7%.
The figure for `Cc1cccc(C(=O)Nc2c(C(=O)N(C)C)nn(C)c2C)c1` is 35%; for `Cc1cc(-c2cnc(NC3CC3)nc2-c2ccoc2)on1` it is 3.91%; for `O=C(NCc1cccc(-n2cncn2)c1)NCC(C1CC1)C1CC1` it is 50.2%.
The same measure for `COc1ccc(CC(=O)NC2(C#N)CCOCC2)c(Cl)c1`: -8.4%; for `c1cnnc(N2CCCC(NCc3nc(C4CC4)no3)C2)c1` (centres undefined): 58.5%.
Turning to `Cc1noc(C)c1CN1CCC2(CC1)C(c1cnn(C)c1)CC(=O)N2C` (centres undefined), the INHIBITION was 41.2%.
The figure for `CN1CCC2(COCCN(Cc3ccc4c(c3)OCO4)C2)C1` (centres undefined) is 61.5%; for `c1coc(-c2noc(CN3CCc4cncnc4C3)n2)c1` it is 26.43%; for `Cc1cc(C)n(CC2CN(Cc3cccnc3)CCO2)n1` (centres undefined) it is 18.7%.
The figure for `c1ccc(-c2nc(CCNC3CCOC4(CCOCC4)C3)no2)cc1` (centres undefined) is -6.34%; for `CCC1(CC)CC(=O)N(CC(O)c2ccc(F)cc2)C1=O` (centres undefined) it is -15%.
The figure for `CCS(=O)(=O)N1Cc2c(Cn3cccc3)nn(C(C)C)c2C1` is 12.1%; for `O=C1CCOC[C@]2(CN(Cc3ccccc3)C[C@H]2c2cccc(F)c2)N1` it is -38.8%.
Turning to `CCOCc1ccc(CNC(=O)N2CCC(C(N)=O)C2)cc1` (centres undefined), the INHIBITION was determined as 25.6%.
With `Cc1ccc(CN2CCN(c3nc4c(s3)c(C)nn4C)C(C)C2=O)cc1` (centres undefined), the INHIBITION came out at 78%.
Consider `O=C(C(c1ccccc1)S(=O)(=O)c1ccccn1)N1CCCCC1` (centres undefined), for which the INHIBITION is given as 24.7%.
The figure for `CC(NC(=O)CCc1ccsc1)c1ccc2c(c1)NC(=O)CO2` (centres undefined) is 1.223%; for `O=C(Nc1cccc(N2CCCC2)c1)N[C@H](CCO)c1ccccc1` it is 19.8%; for `CS(=O)(=O)N[C@@H]1CN(C(=O)c2ccccn2)[C@@H]2CCCO[C@@H]21` it is 37.5%.
On to `CN(C)CC(=O)N1CCC2(CC(=O)N(c3cccc(C#N)c3)C2)C1` (centres undefined), for which the INHIBITION is given as 53.5%.
In the case of `c1cncc(NCCNC2CSCCSC2)c1`, the INHIBITION came to 57.5%.
Regarding `CC(C)NC(=O)N(C)C1CCN(c2ccccc2Cl)C1=O` (centres undefined), the INHIBITION was -6.61%.
The figure for `CCCN1CCC(CNC(=O)C2(c3cc(C)cc(C)c3)CCC2)C1` (centres undefined) is 25.1%.
The figure for `O=C(CN1CCCCC1)Nc1ncc(Br)cc1Br` is 27.8%.
